Reference: PubChem BioAssay (Tox21)
Inconclusive results are not listed. Unmarked numbers belong to inactive results. Unless noted, calls follow the shape of the dose curve; as a rule, active = well fitted cell-killing curve with a large enough effect in the repeat runs; inconclusive = weak or mixed curves; inactive = no such curve, though single readings can be large or run the other way.

System: not listed separately
Experiment: qHTS assay to identify small molecule antagonists of the peroxisome proliferator-activated receptor delta (PPARd) signaling pathway - cell viability counter screen (AID 743213); also: nearly all actives have a fitted effect of over 50% in size
Conditions: PPARd-bla HEK293H viability, CellTiter-Glo luminescence, 17 h; series mostly up to 62 µM; viability change, negative = cytotoxic: at the top concentration
How it was run: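 In this counter screen, HEK293H cells carrying a UAS-beta-lactamase reporter are co-treated with test compounds and 300 nM L165041 (final) for 17 h at 37 C; cell viability is quantified by CellTiter-Glo luminescence.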
% is scaled to controls: 0 for no effect and ±100 for the full control effect.

| Compound | viability change, negative = cytotoxic |
| --- | --- |
| Cc1nc(C)c(C)nc1C | 5.15% |
| Cc1ccc(S(=O)(=O)NC(=O)NC2CCCC2)cc1 | 11.5% |
| OCCc1ccncc1 | 5.99% |
| C=C(C)C(=O)OCCCCCCCCCCOC(=O)C(=C)C | -7.75% |
| CCC1=C(C)CN(C(=O)NCCc2ccc(S(=O)(=O)NC(=O)NC3CCC(C)CC3)cc2)C1=O (configuration not stated) | -17.5% |
| O=C(C1CCCCC1)N1CC(=O)N2CCCc3ccccc3C2C1 (configuration not stated) | 4.9% |
| N#CCCCC(C#N)CCC#N (configuration not stated) | -3.23% |
| Clc1nc2ccccc2nc1Cl | 4.86% [at 80.4 µM] |
| CC(C)NC(=O)c1ccccc1N | -6.01% |
| CCCc1nc(C)c2c(=O)[nH]c(-c3cc(S(=O)(=O)N4CCN(CC)CC4)ccc3OCC)nn12 | 0.0922% |
| Cc1cccc(C)c1NC(=O)CN1CCCC1 | 20.1% |
| NCCOCCOCCN | -12.2% |
| C=CC(=O)OCCCCCCCCCC | 2.26% |
| Nc1ccc(F)cc1F | 13.3% [at 80.4 µM] |
| O=c1[nH]nc(-c2ccc([N+](=O)[O-])o2)o1 | 1.86% |
| CCN(CC)CC(=O)OCC(=O)[C@@]1(O)CC[C@H]2[C@@H]3CCC4=CC(=O)CC[C@]4(C)[C@H]3[C@@H](O)C[C@@]21C | 2.76% |
| CCOC(OCC)OCC | 18.4% |

| Compound | viability change, negative = cytotoxic |
| --- | --- |
| Cc1ccc2ccccc2c1[N+](=O)[O-] | 2.39% |
| COC(=O)/C=C/C(C)=C\C=C\C(C)=C\C=C\C=C(C)\C=C\C=C(C)\C=C\C(=O)O | -13.8% |
| CO[C@@H]1COCC[C@@H]1N[C@@H]1CC[C@@](C(=O)N2CCc3ncc(C(F)(F)F)cc3C2)(C(C)C)C1 | -13.6% |
| CCCC(=O)OCc1ccccc1 | 4.7% |
| c1ccc(CCNc2nc(-c3ccccc3)cs2)cc1 | 12.4% |
| C[C@]12CCC(=O)C=C1[C@@H]1C[C@@H]1[C@H]1[C@@H]3[C@@H]4C[C@@H]4[C@@]4(CCC(=O)O4)[C@@]3(C)CC[C@@H]12 | 19% |
| O=C(OC1C[C@H]2CC[C@@H](C1)[N+]21CCCC1)C(O)(c1ccccc1)c1ccccc1 (some centres not stated) | 37.2% |
| N#Cc1ccc(CC(=O)c2cccc(C(F)(F)F)c2)cc1 | -4.66% |
| CC(CC(C#N)(c1ccccc1)C(C)C)N(C)C (configuration not stated) | 0.532% |
| O=C(NC1CCN(CCc2c[nH]c3ccccc23)CC1)c1ccccc1 | -20.9% |
| CCCCOC(=O)C(C)Oc1ccc(Oc2ccc(C(F)(F)F)cn2)cc1 (configuration not stated) | 7.2% |
| CC1(C)C(=O)NC(=O)N1CO | 6.81% |
| CCOc1cc(OCC)c(C(C)=O)cc1OCC | -15.7% |
| OCCOc1cccc(OCCO)c1 | 3.84% |
| CC(C)=CCC/C(C)=C/C=N/O | 20.1% |
| CC(=O)Nc1ccn(C2COC(COC(=O)c3ccccc3)O2)c(=O)n1 (configuration not stated) | -10.5% |

Target: Peroxisome proliferator-activated receptor delta (Homo sapiens) (UniProt Q03181)
Experiment: qHTS assay to identify small molecule antagonists of the peroxisome proliferator-activated receptor delta (PPARd) signaling pathway (AID 743215; active = well fitted inhibition curve with a large enough effect in the signal ratio in the repeat runs, not every such curve was filed as active; the % refers to the signal ratio;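 also: cells stimulated with agonist L165041 at 300 nM final during compound exposure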)
Conditions: HEK293H PPARd-UAS-bla, beta-lactamase FRET ratio, antagonist, 17 h; series mostly up to 62 µM; ratio activity, negative = inhibition: at the top concentration
How it was run: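 Inhibition of L165041-driven (300 nM final) PPARd signaling is scored in HEK293H UAS-bla cells. Exposure lasts 17 h at 37 C; beta-lactamase activity is then read by FRET substrate fluorescence after 2 h at room temperature.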

Peroxisome proliferator-activated receptor delta (Homo sapiens), sequence (Q03181 whole entry, looked up): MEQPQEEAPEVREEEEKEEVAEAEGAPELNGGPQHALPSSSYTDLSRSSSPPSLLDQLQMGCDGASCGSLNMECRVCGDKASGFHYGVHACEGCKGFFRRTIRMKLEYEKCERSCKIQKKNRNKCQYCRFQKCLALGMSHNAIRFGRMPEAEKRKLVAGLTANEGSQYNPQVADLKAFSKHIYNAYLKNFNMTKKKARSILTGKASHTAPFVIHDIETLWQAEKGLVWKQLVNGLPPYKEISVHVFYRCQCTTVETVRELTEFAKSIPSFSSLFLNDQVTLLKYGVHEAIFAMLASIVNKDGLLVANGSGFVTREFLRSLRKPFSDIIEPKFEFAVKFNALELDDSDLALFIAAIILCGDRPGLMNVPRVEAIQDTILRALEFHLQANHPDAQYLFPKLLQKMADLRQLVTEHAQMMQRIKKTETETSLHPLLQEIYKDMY

| Compound | ratio activity, negative = inhibition |
| --- | --- |
| Cc1nc(C)c(C)nc1C | 2.76% |
| Cc1cc(C)c(C)c(O)c1 | 10.1% |
| C=C(C)C(=O)OCCCCCCCCCCOC(=O)C(=C)C | -1.94% |
| CCC1=C(C)CN(C(=O)NCCc2ccc(S(=O)(=O)NC(=O)NC3CCC(C)CC3)cc2)C1=O (configuration not stated) | 0.432% |
| Cc1ccc(Cl)c(OCC(O)CNC(C)(C)C)c1 (configuration not stated) | -12% |
| O=C(C1CCCCC1)N1CC(=O)N2CCCc3ccccc3C2C1 (configuration not stated) | 1.85% |
| N#CCCCC(C#N)CCC#N (configuration not stated) | -6.82% |
| C[C@H](CN1CCCC1)C(=O)c1ccc(C(F)(F)F)cc1 | -27.2% |
| Clc1nc2ccccc2nc1Cl | 1.48% [at 80.4 µM] |
| CCCc1nc(C)c2c(=O)[nH]c(-c3cc(S(=O)(=O)N4CCN(CC)CC4)ccc3OCC)nn12 | -3.91% |
| CC(COc1ccccc1)NC(C)C(O)c1ccc(O)cc1 (configuration not stated) | 4.76% |
| O=c1[nH]nc(-c2ccc([N+](=O)[O-])o2)o1 | 0.74% |
| Cc1ccc2ccccc2c1[N+](=O)[O-] | -0.676% |
| CO[C@@H]1COCC[C@@H]1N[C@@H]1CC[C@@](C(=O)N2CCc3ncc(C(F)(F)F)cc3C2)(C(C)C)C1 | -1.5% |
| CCCC(=O)OCc1ccccc1 | 2.78% |
| c1ccc(CCNc2nc(-c3ccccc3)cs2)cc1 | -6.26% |
| O=C(OC1C[C@H]2CC[C@@H](C1)[N+]21CCCC1)C(O)(c1ccccc1)c1ccccc1 (some centres not stated) | 0.0803% |
| N#Cc1ccc(CC(=O)c2cccc(C(F)(F)F)c2)cc1 | -1.03% |
| CCCCOC(=O)C(C)Oc1ccc(Oc2ccc(C(F)(F)F)cn2)cc1 (configuration not stated) | -2.47% |
| CC1(C)C(=O)NC(=O)N1CO | 4.35% |
| CCOc1cc(OCC)c(C(C)=O)cc1OCC | 3.32% |
| OCCOc1cccc(OCCO)c1 | 1.42% |
| CC(C)=CCC/C(C)=C/C=N/O | 1.74% |

Target: Bile acid receptor (Homo sapiens) (UniProt Q96RI1)
Experiment: qHTS assay to identify small molecule antagonists of the farnesoid-X-receptor (FXR) signaling pathway (AID 743217; active = well fitted inhibition curve with a large enough effect in the signal ratio in the repeat runs, not every such curve was filed as active; the % refers to the signal ratio)
Conditions: HEK293T FXR-UAS-bla, beta-lactamase ratio, CDCA-stimulated, 16 h; series mostly up to 62.6 µM; activity change, negative = inhibition: at the top concentration
How it was run: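 Antagonist mode against 50 uM (final) chenodeoxycholic acid stimulation in FXR-bla HEK 293T cells, 16 h at 37 °C. Inhibition detected as reduced beta-lactamase activity via LiveBLAzer B/G FRET fluorescence after 2 h at room temperature.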

Bile acid receptor (Homo sapiens), sequence (Q96RI1 whole entry, looked up): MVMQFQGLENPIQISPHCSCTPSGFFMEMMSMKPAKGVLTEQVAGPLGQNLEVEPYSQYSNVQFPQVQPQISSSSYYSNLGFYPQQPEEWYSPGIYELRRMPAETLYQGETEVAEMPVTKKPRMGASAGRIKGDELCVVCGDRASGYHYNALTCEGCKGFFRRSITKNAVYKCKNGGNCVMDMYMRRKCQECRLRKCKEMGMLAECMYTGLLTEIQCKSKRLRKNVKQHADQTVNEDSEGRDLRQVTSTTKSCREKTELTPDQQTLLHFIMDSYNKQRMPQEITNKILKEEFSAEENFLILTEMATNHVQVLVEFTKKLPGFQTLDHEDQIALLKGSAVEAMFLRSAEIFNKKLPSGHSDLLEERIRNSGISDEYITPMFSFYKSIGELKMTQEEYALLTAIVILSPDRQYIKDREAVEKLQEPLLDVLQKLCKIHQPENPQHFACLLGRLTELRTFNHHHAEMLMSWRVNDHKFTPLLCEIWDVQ

| Compound | activity change, negative = inhibition |
| --- | --- |
| OCCc1ccncc1 | 1.33% |
| C=C(C)C(=O)OCCCCCCCCCCOC(=O)C(=C)C | -1.54% |
| C[C@H](CN1CCCC1)C(=O)c1ccc(C(F)(F)F)cc1 | -8.61% |
| CC(C)NC(=O)c1ccccc1N | -0.716% |
| CCOC(OCC)OCC | 1.72% |
| COC(=O)/C=C/C(C)=C\C=C\C(C)=C\C=C\C=C(C)\C=C\C=C(C)\C=C\C(=O)O | -9.42% |
| CCCC(=O)OCc1ccccc1 | 3.54% |
| CC(CC(C#N)(c1ccccc1)C(C)C)N(C)C (configuration not stated) | 1.68% |
| CCCCOC(=O)C(C)Oc1ccc(Oc2ccc(C(F)(F)F)cn2)cc1 (configuration not stated) | -0.101% |
| CCOc1cc(OCC)c(C(C)=O)cc1OCC | -0.432% |
| CC(C)=CCC/C(C)=C/C=N/O | 2.92% |
